# Results taken from article PMC5540273 (PLoS ONE, 2017).
# Test system: MYLK
# Settings: concentration: 1 μM, replicates: in singlicate; n = 1
# 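Further: KINOMEscan kinase panel screen.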
row,SMILES,%Inh [%]
1,COc1cc(Nc2nccc(N3CCC(NS(=O)(=O)c4ccc(NC(C)=O)cc4)CC3)n2)cc(OC)c1OC [GSK1379825],1
2,Cc1nn2c(=O)cc(N3CCO[C@H](C)C3)nc2n1Cc1cccc(Cl)c1Cl [GSK2373693],0
3,CN1CCN(Cc2ccc(NC(=O)Nc3ccc(N(C)c4ccnc(Nc5ccc(CS(C)(=O)=O)cc5)n4)cc3)cc2)CC1.Cl [GW827654],45
4,COC(=O)Nc1nc2ccc(Oc3ccc(CC(=O)Nc4cc(C(F)(F)F)ccc4F)cc3)cc2[nH]1 [GW680903],10
5,COc1ccc(C2=C(Nc3cccc(O)c3)C(=O)NC2=O)cc1 [SB-390766],3
6,CN(C)c1ncnc2nc[nH]c12 [SKF-31736],0
7,Cc1cc(-c2ccnc(Nc3cccc(C#N)c3)n2)cc(C)c1O [GSK1440913],13

# Test system: MYO3A
# Settings: concentration: 1 μM, replicates: in singlicate; n = 1
row,SMILES,%Inh [%]
1,N#CC1(c2cccc(C(=O)Nc3cccc(Oc4ccc5nc(NC(=O)C6CC6)sc5n4)c3)c2)CC1,0
2,O=C(Nc1n[nH]c2nc(-c3ccccc3)ccc12)C1CC1 [SB-708999],25
3,CC(C)c1nc(-c2cccc(NS(=O)(=O)c3c(F)cccc3F)c2)c(-c2ccnc(Nc3ccc(N4CCOCC4)nc3)n2)s1.Cl [GSK1723980],25
4,Cl.Cl.NCC(NC(=O)c1cc(-c2cccnc2)c(-c2ccnc3[nH]ccc23)s1)c1ccccc1 (centres unmarked) [GSK1323434],39
5,COC(=O)Nc1nc2cc(Oc3ccc(NC(=O)Nc4cccc(SC)c4)cc3)ccc2[nH]1.Cl [GW697999],25
6,O=C(Nc1n[nH]c2nc(-c3ccccc3O)ccc12)C1CC1 [SB-711880],36
7,O=C(Nc1n[nH]c2cc(-c3cccs3)ccc12)C1CC1 [SB-731284],0
8,O=C(Nc1c(F)cccc1F)c1cc(C(=O)c2ccccc2F)c[nH]1 [GSK1326180],0
9,Cc1ccc(Nc2ccnc(Nc3ccc(C)c(F)c3)n2)cc1O.Cl [GW582868],2
10,COc1cccc(-c2nc(-c3ccccc3)[nH]c2-c2ccncc2)c1 [SB-610250],18
11,CCn1cnc2c(NCc3ccccc3)ncnc21 [SKF-96418],0
12,Cl.Cl.NC(CNC(=O)c1cc(Br)c(-c2ccnc3[nH]ccc23)s1)c1ccccc1 (centres unmarked) [GSK1322949],34
13,CN(c1ccc(F)c(NC(=O)c2cccc(OC(C)(C)C#N)c2Cl)c1)c1ccc2nc(NC(=O)C3CC3)sc2n1,0
14,Fc1cc(Cl)ccc1Nc1ccnc2cc(-c3ccc(CN4CCOCC4)o3)ccc12 [GW560109],0
15,COc1cc(Nc2ccnc3cc(-c4ccncc4)ccc23)cc(OC)c1OC.Cl [GW494610],19
16,Cc1ccc(O)cc1Nc1ccnc2cc(-c3ccc(CN4CCCCC4)o3)ccc12 [GW557777],4
17,Nc1ncc(-c2ccc3nccc(-c4ccncc4)c3c2)cc1S(=O)(=O)N1CCCCC1 [GSK1693850],22
18,COc1ccc(C)c(Nc2ccnc(Nc3ccc(-c4cnc[nH]4)cc3)n2)c1.Cl [GW784041],11
19,Fc1cc(Cl)ccc1Nc1ccnc2cc(-c3ccc(CN4CCSCC4)o3)ccc12 [GW560106],38

row,SMILES,%Inh [%]
1,Cc1ccc(NC(=O)c2ccnc(N3CCCCC3)c2)cc1-c1ccc(C(=O)NCC2CC2)cc1 [GW775610],0
2,CCOc1nccc(-c2c(-c3ccc(F)cc3)ncn2C2CCNCC2)n1 [SB-249175],90
3,O=C(O)C(F)(F)F.O=c1[nH]ccc2nc(N[C@@H]3CCNC3)nc(Nc3ccc4c(c3)S(=O)(=O)CC4)c12 [GSK2181306],74
4,c1ccc(Oc2ccc(Nc3ccnc4cc(-c5ccc(CN6CCCCC6)o5)ccc34)cc2)nc1 [GW567143],0
5,Cc1ccc(C)c(NC(=O)Nc2ccc(C)c(-c3ccc(C(=O)Nc4ccncc4)cc3)c2)c1 [GSK1398473],0
6,Cn1cc(-c2cnc(N)c3c(-c4ccc5c(c4)CCN5C(=O)Cc4ccccc4)csc23)cn1 [GSK2593074],0
7,O=C(O)C(F)(F)F.O=c1[nH]ccc2nc(N[C@@H]3CCNC3)nc(Nc3cc(Cl)cc(Cl)c3)c12 [GSK2188764],59
8,Cl.O=C(Nc1ccc(Oc2ccc3[nH]c(NC(=O)c4ccco4)nc3c2)cc1)Nc1cc(C(F)(F)F)ccc1F [GW683134],0
9,Cc1cccc(Nc2nc(NCCN)ncc2C(N)=O)c1 [GSK1292139],5
10,CC(C)NCC(Cc1ccccc1)NC(=O)c1cc(Br)c(-c2ccnc3[nH]ccc23)s1.Cl.Cl (centres unmarked) [GSK1383281],19
11,Nc1cccc(-c2ccc3c(N)n[nH]c3c2)c1 [GSK2193613],45
12,COc1cc(Nc2nccc(N3CCC(NS(=O)(=O)c4ccc(NC(C)=O)cc4)CC3)n2)cc(OC)c1OC [GSK1379825],0
13,Cc1nn2c(=O)cc(N3CCO[C@H](C)C3)nc2n1Cc1cccc(Cl)c1Cl [GSK2373693],0
14,CN1CCN(Cc2ccc(NC(=O)Nc3ccc(N(C)c4ccnc(Nc5ccc(CS(C)(=O)=O)cc5)n4)cc3)cc2)CC1.Cl [GW827654],99.1
15,COC(=O)Nc1nc2ccc(Oc3ccc(CC(=O)Nc4cc(C(F)(F)F)ccc4F)cc3)cc2[nH]1 [GW680903],12
16,COc1ccc(C2=C(Nc3cccc(O)c3)C(=O)NC2=O)cc1 [SB-390766],0
17,CN(C)c1ncnc2nc[nH]c12 [SKF-31736],0
18,Cc1cc(-c2ccnc(Nc3cccc(C#N)c3)n2)cc(C)c1O [GSK1440913],0
